Test results as given in ChEMBL document CHEMBL4513216, “Probing the Open Global Health Chemical Diversity Library for Multistage-Active Starting Points for Next-Generation Antimalarials” (ACS Infect Dis, 2020).
In all, about 68,000 compounds went through this assay and about 2,700 (4%) showed an effect of 50% or more. This is one part of a sample in which strong results are shown more often than they occur.

System: Plasmodium berghei
Assay: Screen against P. berghei liver stage (PbLuc), transformed with Luciferase, at 2uM
Format: functional, HepG2
Settings: tested at 2 uM

Compound | INHIBITION [%]
Cc1nc(C)n(CC(C)C(=O)N2CCC(NS(C)(=O)=O)CC2)n1 (stereo not drawn) | 5.85
Cc1nc(C2(O)CCCNCC2)sc1CCOc1ccc(Cl)cc1 (stereo not drawn) | 25.23
CC(C)=CCCC(C)CN1CCC(n2cc(C(=O)NCCO)nn2)CC1 (stereo not drawn) | 48.93
CCc1ccccc1CN1CC[C@@H](NC(=O)c2cccnc2)[C@H](O)C1 | -44.59
CCOc1ccc2[nH]c3c(N(C)CC4OCCO4)ncnc3c2c1 | 38.64
Cc1ccc(N2CC3(COCCN(Cc4cccnc4)C3)OCC2=O)s1 (stereo not drawn) | -5.44
Cn1cnc2c1C(COCC1CCOCC1)CN(C(=O)c1ccco1)C2 (stereo not drawn) | -39.19
COC(=O)C1CCCN1C(=O)c1ccc(Cl)cc1F (stereo not drawn) | -8.14
CN(C)S(=O)(=O)N1CCC2(CC1)CC(Oc1ccccn1)CO2 (stereo not drawn) | 56.78
CC(C)c1nnc(N2C[C@H]3CC[C@@H](C2)N(Cc2ccccc2)C3)s1 | -23.49
Cc1c(Cl)cc(C(=O)N(CCO)Cc2nccn2C)cc1Cl | 55.84
Cc1cc(C)n(CC2(CNC(=O)C(c3ccccc3C)N(C)C)CC2)n1 (stereo not drawn) | -14.49
CCOCC(=O)N1C[C@@H]2COC[C@H](c3nc(C)no3)[C@@H]2C1 | 64.16
CN1CCN(CCCNC(=O)CCc2nc3cc(Br)cnc3[nH]2)CC1 | 12.87
CC[C@@H](c1ccccc1)n1c(C2CC2)n[nH]c1=O | 43.05
CN1CCCC2(CCN(S(=O)(=O)c3c(Cl)nc4sccn34)C2)C1=O (stereo not drawn) | 66.11
CNC(=O)COC1COC2(CCN(c3ccc(C#N)cc3)CC2)C1 (stereo not drawn) | 14.97
O=C(c1cn(CC(=O)N2CCCCC2)c2ccccc12)C1CC1 | -27.61
COC(=O)c1cc(C2CC2)nc2c(C#N)cnn12 | 11.95
Cc1ncc(C(=O)N2CCCN(Cc3ccccc3F)CC2)c(O)n1 | 52.74
Cc1nnc2n1CCN(CCOc1ccccc1)C2 | -55.52
CC(CO)(NCc1noc(Cc2ccccc2)n1)C1CCCCC1 (stereo not drawn) | -69.13
CN1CCOC[C@H]1c1nc(-c2ccncc2)c[nH]1 | 28.45

Compound | INHIBITION [%]
O=C1N(CC2CCCC2)CCC12CCN(c1ncc(F)cn1)CC2 | 61.15
O=C(c1ccccc1)C1CCN(C(=O)CC2COCCN2)CC1 (stereo not drawn) | -13.88
COc1ccccc1OC1(C(=O)O)CCN(c2ncnc(C)c2C)CC1 | 60.13
CN1CCCN(C(=O)NCCNc2ncccn2)CC1 | -3.93
COC(=O)c1sccc1S(=O)(=O)NCCC(O)c1ccco1 (stereo not drawn) | 4.89
OC(CNCCn1cccn1)c1ccc(F)c(F)c1 (stereo not drawn) | 21.91
CN(Cc1ncnn1C)C(=O)CCCn1ccc2cc(Cl)ccc21 | 57.23
CCOc1ccc(CN2C(=O)CC3(CCCC3)C2=O)nc1 | -32.8
CN1CCC(c2cccc(CCC(=O)NCC(N)=O)n2)CC1 | 7.64
O=c1[nH]c(-c2ccccc2F)nc2c1CCNC2 | 1.4
CC1(C)CC(C(=O)N2CCC3(CCC(=O)N(C4CC4)C3)CC2)CCO1 (stereo not drawn) | -29.52
CCN(Cc1noc(C)n1)C(=O)C(c1ccc(C)cc1)N(C)C (stereo not drawn) | -0.28
Cc1n[nH]cc1CNC(=O)CCCc1cccs1 | 20.86
Cc1noc2nc(C3CCN(Cc4ccccn4)CC3)cc(C(F)F)c12 | -32.4
CCc1ccc(NS(=O)(=O)C=c2[nH]c(=O)n3cccc3c2=O)cc1 | -1.14
CNc1ncc(-c2csc(NC(=O)C[C@H]3COCCN3)n2)cn1 | 12.21
O=C1N(c2ccsc2)CCC12CCCN(CC1CC1)C2 (stereo not drawn) | 7.77
O=C(C1CNCCO1)N1CCCC(c2ccccc2)(c2ccccc2)C1 (stereo not drawn) | 42.2
O=C(COCc1ccccc1)N1CCC(OCc2cccnc2)CC1 | 34.34
COc1ccc(Cl)cc1C(=O)NCC1CCN(C(=O)c2ccoc2)CC1 | 17.33
Cc1cnc(C2(C)CCN(Cc3cscn3)CC2)s1 | 50.32
Cc1nc(CN2CCc3cc(C(=O)O)c(N(C)C)nc3CC2)cs1 | 63.04
O=C(NCc1ccon1)c1c(F)cc(Br)cc1F | 1.04

Compound | INHIBITION [%]
CCNC(=O)c1ncn2c1CN(C)S(=O)(=O)c1ccccc1-2 | -64.43
CCN(C(=O)CN(CC(N)=O)C(C)C)C1=CCCC1 | 25.21
COc1ncccc1C(=O)N(C)Cc1nc(-c2ccccn2)no1 | 16.37
Cc1cccc(N2CCC3(CCCN3Cc3c(C)nn(C)c3C)CC2)n1 | -28.5
O=C(C1CCC1)N1CCN(Cc2ccc(F)cc2)[C@H]2CS(=O)(=O)C[C@H]21 | 5.17
Nc1nccc(N2CCC(c3cc(Cc4ccccc4)n[nH]3)CC2)n1 | 56.33
Cc1ccc(N(CC(=O)c2ccc(Br)cc2)C2=NCCCCC2)cc1 | -13.56
O=C(Cc1ccco1)N1C[C@H]2CCC[C@@]2(COCC2CC2)C1 | 8.17
COC(CNC(=O)c1ccoc1)c1cccc(Cl)c1 (stereo not drawn) | -0.15
CC(C)NC(=O)N1CCCCCC1C1CCN(c2ncccn2)CC1 (stereo not drawn) | 36.28
Cc1nnc([C@@H]2C[C@H]3CN(C4CCC4)C[C@H]3O2)[nH]1 | 4.07
CC(C1CC1)N(C)C(=O)c1ccc(-n2ncc(C#N)c2N)cc1 (stereo not drawn) | 26.2
CC(C)=CCN1C[C@@H]2CN(C(=O)c3cnccc3C)C[C@]2(C(=O)O)C1 | -9.48
Cc1nn(C)c(C)c1CC(=O)N1CCCC(n2ccnc2C)C1 (stereo not drawn) | 45.83
O=C(CCc1c[nH]cn1)N1CC[C@@H](c2ccc3ccccc3c2)[C@H](O)C1 | 43.1
O=C(C1CCOCC1)N1C[C@@H]2[C@@H](C1)OCC(=O)N2Cc1ccncc1 | -25.8
C[C@@H]1CN(CC(C)(C)N2CCCCC2)C[C@@]1(O)C1CC1 | 51.31
c1ccc2c(c1)N(CC1CCOC1)CC21CCN(c2cnccn2)CC1 (stereo not drawn) | -39.01
Cc1cnn(C2CN(CC(=O)N(C)Cc3cccs3)C2)c1 | 7.67
Brc1ccc(NCc2ccc(Cn3ccnc3)cc2)nc1 | 74.17
CC(=O)NC(Cc1c[nH]c2cc(F)ccc12)C(=O)Nc1nncs1 (stereo not drawn) | 59.94
CC(CNC(=O)c1c[nH]nn1)Oc1ccc(Cl)cc1 (stereo not drawn) | -4.64
CN(C)C(=O)N1CCC2(CC1)CN(CC1CC1)CC21CCNC1=O (stereo not drawn) | 35.89

Compound | INHIBITION [%]
COc1cccc(CN2C[C@@H]3COC[C@]3(CNC(=O)C3CC3)C2)c1 | -9.07
COc1ncccc1NC(=O)N(Cc1ccc(C)o1)C1CC1 | 51.21
Cc1nnc(N2CCC(CN(C)C(C)C)CC2)c(C#N)c1C | 2.1
NC(=O)NC1(C(=O)N2CCc3c(Cl)cccc3C2)CCCCC1 | 42.2
O=C(CO)N1CCOC2(CCCN(c3ncc(F)cn3)C2)C1 (stereo not drawn) | 14.27
CC(=O)Nc1ccc(F)c(S(=O)(=O)NC(C)(C)C)c1 | -1.87
CO[C@@H]1CCN(Cc2cnn(C)c2)[C@@H]2CN(Cc3cccnc3)C[C@@H]21 | 51.05
Cc1cc(C(=O)N2CCN(CC(O)Cn3cccn3)CC2)c(C)o1 (stereo not drawn) | 12.62
CCc1n[nH]c(C(=O)NCCn2ccc(C)n2)c1C | 16.87
O=C(CCN1CCc2ccccc21)N1C[C@@H](O)[C@H](N2CCCC2)C1 | 15.72
O=C(C1CCCCN1Cc1nc(-c2ccco2)no1)N1CCCC1 (stereo not drawn) | -113.33
O=C(c1cnccn1)N1CCN2C[C@H](OCc3ccccc3F)C[C@H]2C1 | -6.88
O=S1(=O)NC(C2CCN(Cc3ccccn3)CC2)Nc2ccccc21 (stereo not drawn) | 30.31
CCCc1nc(CN(CC)Cc2ccc(S(C)(=O)=O)cc2)no1 | -5.31
Cn1cc(C(=O)NCCc2ccc(OC3CCCC3)cc2)ccc1=O | -25.78
CCc1ccsc1C(=O)N1CCN(CC(O)CC)CC1 (stereo not drawn) | 56.67
Cc1cc(C)nc(N2CCC(NCCSc3nnnn3C)CC2)n1 | -25.72
O=C(c1cnccn1)N1C[C@@H]2CN(Cc3cccnc3)CCO[C@@H]2C1 | 0.54
COC(=O)COc1cc(NCc2c(C)noc2C)c(Cl)cc1C | -55.9
COc1ccnc(NCc2ccccc2Cn2cccn2)n1 | -136.67
O=C(C1CCOCC1)N1CCOC(CC2CCCCC2)C1 (stereo not drawn) | 28.91
Cc1nc(CC(=O)N2CCCC(n3ccnc3C(C)C)C2)cs1 (stereo not drawn) | 66.2
O=C(NCc1ccc(OCC2CC2)nc1)C1COc2ccccc2O1 (stereo not drawn) | 2.21

Compound | INHIBITION [%]
CC(C)N1CCC2(CC1)CN(C)C(=O)C[C@H]2C(F)(F)F | -24.39
COc1ccc2c(c1)C1(CCN(Cc3ccncc3)CC1)N(C)CC2 | 32.14
O=c1[nH]c(COc2ccc(Cl)cc2)nc2c1CCNC2 | 12
COc1cccc(CC(=O)N2CCc3ncnc(NCCO)c3CC2)c1 | 52.98
COCCN1CCC(C(=O)c2cc(F)ccc2F)CC1 | -11.34
CCCc1cc(NCCC2CCCOC2)n2nccc2n1 (stereo not drawn) | 50.41
CN1CCC(c2cccc(-c3cccc(C(=O)O)c3)n2)CC1 | -14.73
CN1CCC(N(C)C[C@H]2CC[C@@H](Cc3cccc(O)c3)O2)CC1 | -66.38
Cn1cccc1C(=O)N1CCC2(CCN2c2ncccn2)C1 (stereo not drawn) | 27.42
CC(=O)N1N=C(c2ccco2)OC1C(=O)NCCc1ccc(F)cc1 (stereo not drawn) | 58.6
CC(C)Cn1cnc2ccc(NC(=O)CCCn3cccn3)cc2c1=O | 16.03
O=C1OCCN1CCc1nc(-c2cc3c4c(c2)CC(=O)N4CCC3)cs1 | 78.51
O=C(C1CC1)N1CCN(C(=O)CSc2ccccn2)[C@H]2CS(=O)(=O)C[C@H]21 | -32.88
O=C(NC1CC1)c1cc(NC(=O)N2CCOCC2)ccc1Cl | 64.9
Cc1cc(F)ccc1NC(=O)NCC(C)N1CCOCC1 (stereo not drawn) | 48.59
COCCN1C[C@@H]2[C@@H](OC)CCN(C(=O)Cc3ccccc3)[C@@H]2C1 | 55.44
CCc1n[nH]c(C(=O)NCCn2nccc2C)c1C | 20.71
Cc1ccc(C(=O)N2CCC3(CCC(=O)N(CC(C)O)C3)CC2)c(O)c1 (stereo not drawn) | -0.85
CC(C)n1nc(O)c2c1NC(=O)CSC2c1cnn(C)c1 (stereo not drawn) | 6.9
O=C(CC1CC1)N1C[C@@H]2CN(c3ccccc3)C(=O)[C@@H]2C1 | 28.2
CCN1C(=O)CCCC12CCCN(C(=O)c1occc1C)C2 (stereo not drawn) | 46.87
